Compound activity: PubChem BioAssay, National Center for Advancing Translational Sciences (NCATS)
Hits are enriched below; roughly 2.4% of the tested compounds scored in any of these assays.
Prx2 Sm inh = Schistosoma Mansoni Peroxiredoxins (Prx2); Potency, µM; S. mansoni Prx2 activity coupled to TGR/GSH (TGR is thioredoxin glutathione reductase), NADPH fluorescence loss, qHTS; 65,000 tested, 0.07% active; Schistosoma mansoni peroxiredoxin 2 (Prx2)
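Enzyme mix: 100 uM NADPH, 25 nM TGR, 700 uM GSH, 50 nM Prx2 in 100 mM phosphate pH 7.4, 10 mM EDTA, 0.01% Tween-20. 15 min RT with compound; NADPH/GSH added, H2O2 starts reaction; NADPH fluorescence read 8 min.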
Anthrax LT inh = qHTS Assay for Anthrax Lethal Toxin Internalization | Cells, anthrax lethal toxin internalization, FRET ratio (460/530) | Potency, µM (top dose mostly 40 µM), hits mostly inhibitors | 70,000 tested, 0.67% active; also: nearly all actives have a fitted effect of over 50% in size
AmpC inh no det = Promiscuous and Specific Inhibitors of AmpC Beta-Lactamase (assay without detergent) | Potency, µM (series often up to 28.7 µM) | P00811 | 71,000 tested, 1.8% active | AmpC nitrocefin hydrolysis, absorbance 480 nm, no detergent
Target sequence (P00811 whole entry, looked up): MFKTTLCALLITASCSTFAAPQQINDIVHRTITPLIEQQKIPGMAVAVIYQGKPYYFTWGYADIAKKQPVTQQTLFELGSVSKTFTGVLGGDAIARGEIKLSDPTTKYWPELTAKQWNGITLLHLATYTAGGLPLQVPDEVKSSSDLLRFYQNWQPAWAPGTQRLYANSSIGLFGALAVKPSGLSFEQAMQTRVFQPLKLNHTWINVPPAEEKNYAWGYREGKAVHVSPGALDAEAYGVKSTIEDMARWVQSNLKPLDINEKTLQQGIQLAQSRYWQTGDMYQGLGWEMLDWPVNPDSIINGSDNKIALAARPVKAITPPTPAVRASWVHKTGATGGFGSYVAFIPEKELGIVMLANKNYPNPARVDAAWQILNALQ
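AmpC in 20 mM phosphate buffer pH 7.0 was preincubated 15 min at room temperature with compounds. Nitrocefin (800 uM stock) was then added and hydrolysis followed at 480 nm every 20 s for 4 min.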
AmpC inh det = Promiscuous and Specific Inhibitors of AmpC Beta-Lactamase (assay with detergent) | P00811 | purified AmpC, nitrocefin hydrolysis with detergent | Potency, µM (doses to about 28.7 µM) | 71,000 tested, 0.09% active | AID 584, 2007; active = well fitted curve in the direction sought with a large enough effect; inconclusive = small, poorly fitted or top-dose-only effect
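E. coli AmpC (5.3 nM) in 20 mM phosphate pH 7.0 with 0.01% Triton X-100, preincubated 15 min RT with compound; nitrocefin (2 uL of 800 uM stock) hydrolysis followed by 480 nm absorbance every 20 s over 4 min.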
A number is an active result; - = inactive; ? = inconclusive; . = no result shown; [ ] = remark or other dose. Unless noted, calls follow the shape of the full dose curve.

SMILES	Prx2 Sm inh	Anthrax LT inh	AmpC inh no det	AmpC inh det
CC(C)Cc1cc(C(=O)Nc2cc(Cl)ccc2Cl)no1	-	-	4µM[single pt active]	-
N#Cc1cccc(-c2nc(NCc3cccnc3)c3ccccc3n2)c1	-	?	0.631µM	10µM
O=C1CCc2cc(S(=O)(=O)N3CCCC3C(=O)N3CCN(c4ccccc4F)CC3)ccc2N1 (configuration not stated)	-	-	-	-
O=C(Cn1ncc2c(=O)oc3ccccc3c21)NCCC1=CCCCC1	-	-	-	-
CCc1ccc(C2CC(=O)N3CN(c4ccccc4)CSC3=C2C#N)cc1 (configuration not stated)	-	-	20µM[single pt active]	-
CCN(CC)c1ncnc2c1ncn2[C@@H]1O[C@@H](COP(=O)(O)OP(=O)(O)C(Br)(Br)P(=O)(O)O)[C@H](O)[C@@H]1O	-	-	-	-
COc1cccc(Cn2nnc(C(=O)NCc3ccccc3Cl)c2N)c1	.	?	4µM[single pt active]	-
Cc1ccc(S(=O)(=O)Cc2ccc(C(=O)N3CCN(Cc4ccccc4)CC3)o2)cc1	-	-	-	-
NC(=O)c1ccsc1NC(=O)c1nc(-c2ccccc2)n(-c2ccccc2)n1	?	10µM	-	-
Cc1ccc(S(=O)(=O)CCC(=O)c2ccc(O)cc2O)cc1	.	13µM	13µM	-
O=C(NCCC1=CCCCC1)C1CCN(S(=O)(=O)c2cccs2)CC1	-	-	-	-
Cc1cc(C)cc(N(CC(=O)O)S(=O)(=O)c2cccnc2)c1	-	-	-	-
CCn1c(=O)c2cc(C(=O)NCCN3CCOCC3)sc2c2ccccc21	-	-	3.98µM[single pt active]	-
COc1ccc(C2CC(=O)N3CN(c4ccc(C)c(Cl)c4)CSC3=C2C#N)cc1OC (configuration not stated)	-	6.3µM	-	-
COc1ccccc1C(=O)N(Cc1nc(-c2ccc(Cl)cc2)no1)C(C)C	-	12.6µM	-	-
Cc1ccc(-c2nc(CS(=O)CC(=O)NCc3ccccn3)c(C)o2)cc1 (configuration not stated)	-	-	4µM[single pt active]	-
CCC(C)NC(=O)c1cn(CC)c2ccc(S(=O)(=O)N(C)C)cc2c1=O (configuration not stated)	-	-	-	-
O=C(c1ccc(CS(=O)(=O)c2ccccc2)o1)N1CCOCC1	-	-	2.5µM[single pt active]	-
C=C[C@@](C)(O)CC[C@H]1[C@]2(C)CCCC(C)(C)[C@H]2CC[C@]1(C)O	-	?	-	-
CC[C@H](C)[C@@H]1O[C@]2(CC[C@@H]1C)C[C@H]1C[C@H](CC=C(C)[C@@H](O[C@H]3C[C@H](OC)[C@H](O[C@H]4C[C@H](OC)[C@H](O)[C@H](C)O4)[C@H](C)O3)[C@@H](C)C=CC=C3CO[C@@H]4[C@@H](O)C(C)=C[C@H](C(=O)O1)[C@@]34O)O2	?	?	-	-
C[C@H](Oc1ccccc1)C(=O)N[C@@H]1C(=O)N2[C@@H]1SC(C)(C)[C@@H]2C(=O)O	-	-[3.58 µM]	0.25µM	0.63µM
COc1cc2c(cc1OC)-c1nnnn1C(C)(C)C2	.	-	-	-
CC(C)(N)C(=O)N[C@@H]1C(=O)N2[C@@H]1SC(C)(C)[C@H]2C(=O)O	-	-[8 µM]	0.5µM	1.3µM
COc1ccc(-c2cc(CCCC(=O)NCCc3ccc(OC)cc3OC)no2)cc1	-	.	-	-
CNc1ccc(O)cc1	.	?	-	-
SMILES	Prx2 Sm inh	Anthrax LT inh	AmpC inh no det	AmpC inh det
CN(CCc1ccc(Cl)c(Cl)c1)CCN1CCCCCC1	-	?	-	-
O=C(Nc1ccc(F)cc1F)c1cc(-c2ccco2)on1	-	-	-	-
COc1ccc2nc3c(cc2c1)Cc1ccccc1-3	-	?	?	-
N[C@H](Cc1cccc(-c2ccccc2CP(=O)(O)O)c1)C(=O)O	-	-	-	-
Cc1ccc(-c2nc(CS(=O)CC(=O)NCCN3CCCC3)c(C)o2)cc1 (configuration not stated)	-	-	4µM[single pt active]	-
CCn1c(=O)c2cc(C(=O)Nc3cc(C)on3)sc2c2ccccc21	-	-	3.98µM[single pt active]	-
CCOC(=O)c1c(NC(=O)c2noc3c2CCCC3)sc(C)c1C	-	-	-	-
CCn1c(=O)c2cc(C(=O)NCc3cccs3)sc2c2ccccc21	-	-	3.98µM[single pt active]	-
